# PubChem BioAssay
# Several values for one entry are separate records, joined by “and”; a condition that tells them apart may be missing. Equal entries are not always repeated. Inconclusive results are not listed. Activity calls are given as the source filed them.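 How the source made its calls, unless noted: active means mean z-score across replicates of 1.96 or higher in either the MELAS or the Rieske mutant cell line; inactive means the rest.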
# Experiments:
# [1] = ovarian cancer cell viability with rucaparib, profiling panel, oncology-focused library, rucaparib conditional (AID 1508598;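 active means normalized viability below 100% at a tested concentration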); settings: patient-derived ovarian cancer cells, CellTiter-Glo viability, 144 h, stronger effect = lower value
# [2] = molecular target: Mitogen-activated protein kinase 7 (Homo sapiens) (UniProt Q13164); test: ERK5 transactivation activators in reporter cells, primary screen, cell-based, HTS (AID 1508626;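 active means luciferase signal above three times the same-plate solvent-only control wells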;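 further: luciferase driven by Gal4-ERK5 fusion binding five Gal4 sites before minimal TATA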); settings: HeLa Gal4-ERK5 transactivation, 18 h, at 5 µM, stronger effect = higher value
# Sequence of Mitogen-activated protein kinase 7 (Homo sapiens) (Q13164 whole entry, looked up, the tested form may be a part): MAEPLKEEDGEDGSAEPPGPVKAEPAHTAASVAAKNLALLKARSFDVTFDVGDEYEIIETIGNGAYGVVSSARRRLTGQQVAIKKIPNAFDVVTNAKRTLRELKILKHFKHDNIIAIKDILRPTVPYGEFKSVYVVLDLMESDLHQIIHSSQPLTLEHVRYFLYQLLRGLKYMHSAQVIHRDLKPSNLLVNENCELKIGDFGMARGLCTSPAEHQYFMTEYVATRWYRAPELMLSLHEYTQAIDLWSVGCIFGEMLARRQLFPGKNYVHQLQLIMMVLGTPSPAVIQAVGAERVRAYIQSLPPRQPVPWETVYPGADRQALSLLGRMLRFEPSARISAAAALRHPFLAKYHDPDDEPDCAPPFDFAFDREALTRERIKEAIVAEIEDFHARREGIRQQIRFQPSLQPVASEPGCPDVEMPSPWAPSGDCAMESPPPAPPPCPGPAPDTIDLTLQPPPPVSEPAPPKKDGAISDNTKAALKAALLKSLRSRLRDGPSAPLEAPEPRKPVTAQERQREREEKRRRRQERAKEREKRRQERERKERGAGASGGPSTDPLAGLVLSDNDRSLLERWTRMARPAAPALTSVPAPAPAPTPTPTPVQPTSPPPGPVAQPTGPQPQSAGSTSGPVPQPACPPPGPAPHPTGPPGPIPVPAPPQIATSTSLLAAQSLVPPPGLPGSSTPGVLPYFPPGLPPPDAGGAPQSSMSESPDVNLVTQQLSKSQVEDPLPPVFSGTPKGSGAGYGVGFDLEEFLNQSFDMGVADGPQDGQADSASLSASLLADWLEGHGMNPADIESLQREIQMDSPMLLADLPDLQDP
# [3] = viability rescue of complex I mutant cybrids, primary screen, cell-based, galactose medium, ATP luminescence (AID 1645843;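 active means z-score of at least 1.8 in each of two replicates, scored against plate mean and spread of sample wells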;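 further: positive z means more ATP and so rescue of galactose-driven cybrid death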); settings: complex I mutant cybrid cells, 72 h, stronger effect = higher value
# [4] = viability loss in pontine glioma line – cell-based, SU-DIPG-XXV, MIPE5.0, CellTiter-Glo, qHTS, dose response (AID 1347065; cut-off not given, nearly all actives have AC50 up to about 26 µM;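 further: cells exposed to compound for 48 hours before ATP readout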); settings: CellTiter-Glo ATP luminescence
# [5] = SU-DIPG-VI glioma cell viability, MIPE4.0 library, CellTiter-Glo luminescence, qHTS (AID 1347066; cut-off not given, nearly all actives have AC50 up to about 30 µM;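 further: cells exposed to compound for 48 hours before readout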); settings: CellTiter-Glo ATP luminescence
# [6] = JHH-DIPG-1 glioma cell viability, MIPE5.0 library, CellTiter-Glo luminescence, qHTS (AID 1347067; cut-off not given, nearly all actives have AC50 up to about 26 µM;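 further: cells exposed to compound for 48 hours before readout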); settings: JHH-DIPG-1 glioma viability, CellTiter-Glo ATP luminescence
# [7] = SU-DIPG-XXV glioma cell viability, MIPE5.0 library, qHTS (AID 1347068; cut-off not given, nearly all actives have IC50 up to about 30 µM)
# [8] = phospholipid biosynthesis inhibitors in animal cells, primary screen, cell-based, LOPAC library, screen 4 (AID 1347384; call rule not given here); settings: phospholipid biosynthesis inhibition screen, at 10 µM
# [9] = survival rescue of mitochondrial mutant cells in low glucose, primary screen, MELAS cybrids, Rieske KO mouse fibroblasts, CellTiter-Glo (AID 1508586);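 further: z relative to plate mean and SD of compound and empty wells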
# [10] = molecular target: NAD(+) hydrolase SARM1 (Homo sapiens) (UniProt Q6SZW1); test: SARM1 TIR NADase inhibitors, cell lysate, NAD-Glo luminescence (AID 1508614;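 active means compound whose remaining NAD level is above about 45 nM, limit read from the data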); settings: SAM-TIR HEK293T lysate NADase, at 1 µM, stronger effect = higher value
# Sequence of NAD(+) hydrolase SARM1 (Homo sapiens) (Q6SZW1 whole entry, looked up): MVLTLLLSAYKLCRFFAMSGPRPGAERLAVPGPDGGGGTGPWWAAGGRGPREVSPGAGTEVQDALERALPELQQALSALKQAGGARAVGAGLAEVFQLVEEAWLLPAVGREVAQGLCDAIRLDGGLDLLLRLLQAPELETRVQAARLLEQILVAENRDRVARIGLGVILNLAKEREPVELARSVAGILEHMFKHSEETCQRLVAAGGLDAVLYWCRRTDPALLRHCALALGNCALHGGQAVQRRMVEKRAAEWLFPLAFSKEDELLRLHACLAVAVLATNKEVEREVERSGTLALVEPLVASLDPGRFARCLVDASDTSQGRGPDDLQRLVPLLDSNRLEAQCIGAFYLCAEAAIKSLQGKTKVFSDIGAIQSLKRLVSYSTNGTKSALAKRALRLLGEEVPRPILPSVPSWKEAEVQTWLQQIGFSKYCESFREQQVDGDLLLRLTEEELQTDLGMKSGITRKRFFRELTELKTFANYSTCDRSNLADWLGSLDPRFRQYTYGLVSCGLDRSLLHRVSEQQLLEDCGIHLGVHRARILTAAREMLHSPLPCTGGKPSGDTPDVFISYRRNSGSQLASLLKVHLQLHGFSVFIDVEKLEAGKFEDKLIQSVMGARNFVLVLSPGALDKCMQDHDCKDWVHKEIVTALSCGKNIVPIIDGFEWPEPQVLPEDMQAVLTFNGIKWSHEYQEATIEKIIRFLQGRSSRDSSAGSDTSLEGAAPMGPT
# [11] = inhibitors of Cryptococcus chitosan production, flow cytometry, Cibacron Brilliant Red staining (AID 1347148; call rule not given here;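 further: compound exposure lasted three days at 37 degrees C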); settings: Cryptococcus neoformans chitosan, stronger effect = lower value; at 10 µM unless noted
# [12] = MELAS cybrid survival, CellTiter-Glo 48 h, stronger effect = higher value
# [13] = Rieske KO mouse fibroblast survival, CellTiter-Glo 72 h
compound,measurement,setting,value
Cc1cc2c(C(C)C)c(O)c(O)c(C=O)c2c(O)c1-c1c(C)cc2c(C(C)C)c(O)c(O)c(C=O)c2c1O,viability,"[1]; at 0.313 µM, OCI-P5x cells, with rucaparib 20 µM, 100% = cells with rucaparib alone",107% (inactive)
same,viability,"[1]; at 0.313 µM, OCI-P5x cells, without rucaparib",113% (inactive)
same,viability,"[1]; at 1.25 µM, OCI-C5x cells, with rucaparib 10 µM, 100% = cells with rucaparib alone",110% (inactive)
same,viability,"[1]; at 1.25 µM, OCI-C5x cells, without rucaparib",148% (inactive)
same,viability,"[1]; at 1.25 µM, OCI-P5x cells, with rucaparib 20 µM, 100% = cells with rucaparib alone",95.9% (active)
same,viability,"[1]; at 1.25 µM, OCI-P5x cells, without rucaparib",110% (inactive)
same,viability,"[1]; at 5 µM, OCI-C5x cells, with rucaparib 10 µM, 100% = cells with rucaparib alone",130% (inactive)
same,viability,"[1]; at 5 µM, OCI-C5x cells, without rucaparib",156% (inactive)
same,viability,"[1]; at 5 µM, OCI-P5x cells, with rucaparib 20 µM, 100% = cells with rucaparib alone",89.5% (active)
same,viability,"[1]; at 5 µM, OCI-P5x cells, without rucaparib",106% (inactive)
same,luciferase signal,[2],28 AU (inactive)
same,z-score,[3],-1.29 (inactive) and -0.705 (inactive)
Oc1ccc(C2CNCCc3c2cc(O)c(O)c3Cl)cc1 (centres undefined),outcome,[4],inactive
same,outcome,[5],inactive
same,outcome,[6],inactive
same,outcome,[7],inactive
same,outcome,[8],inactive
same,z-score,[9]; [12],0.526 (inactive) and 0.283 (inactive)
same,z-score,[9]; [13],-0.363 and -0.533
same,remaining NAD,[10],10 nM (inactive)
NC(CO)C(=O)NNCc1ccc(O)c(O)c1O (centres undefined),outcome,[4],inactive
same,outcome,[5],inactive
same,outcome,[6],inactive
same,outcome,[7],inactive
same,outcome,[8],inactive
same,z-score,[9]; [12],-0.395 (inactive) and 0.597 (inactive) and -0.0244 (inactive)
same,z-score,[9]; [13],0.352 and -0.231 and -1.37
same,remaining NAD,[10],10 nM (inactive)
same,luciferase signal,[2],132 AU (inactive)
same,z-score,[3],-1.5 (inactive) and -0.255 (inactive)
CN1CCC(=C2c3ccccc3CCc3sccc32)CC1,outcome,[4],inactive
same,outcome,[5],inactive
same,outcome,[6],inactive
same,outcome,[7],inactive
same,z-score,[9]; [12],-0.441 (inactive) and -0.79 (inactive)
same,z-score,[9]; [13],-0.11 and 0.709
same,remaining NAD,[10],10 nM (inactive)
same,luciferase signal,[2],76 AU (inactive)
same,z-score,[3],-0.795 (inactive)
CCOC(=O)C(C)(C)Oc1ccc(Cl)cc1,outcome,[4],inactive
same,outcome,[5],inactive
same,outcome,[6],inactive
same,outcome,[7],inactive
same,fold fluorescence,[11],5.04 (inactive)
same,outcome,[8],inactive
same,z-score,[9]; [12],0.307 (inactive) and -1.09 (inactive)
same,z-score,[9]; [13],-0.506 and -1.36
same,remaining NAD,[10],10 nM (inactive)
same,luciferase signal,[2],44 AU (inactive)
same,z-score,[3],0.15 (inactive) and 0.675 (inactive)
Clc1ccc2nsnc2c1NC1=NCCN1,outcome,[4],inactive
same,outcome,[5],inactive
same,outcome,[6],inactive
same,outcome,[7],inactive
same,outcome,[8],inactive
same,z-score,[9]; [12],-0.43 (inactive) and 0.0544 (inactive) and -0.148 (inactive)
same,z-score,[9]; [13],0.606 and 0.144 and -1.3
O=C(NCCO[N+](=O)[O-])c1cccnc1,outcome,[4],inactive
same,outcome,[5],inactive
same,outcome,[7],inactive
same,z-score,[9]; [12],-0.335 (inactive) and 0.466 (inactive) and -0.214 (inactive)
same,z-score,[9]; [13],-0.979 and 0.348 and 0.117
same,remaining NAD,[10],10 nM (inactive)
same,z-score,[3],0.795 (inactive) and 0.02 (inactive) and 0.605 (inactive)
